Results on 48 molecules are retold here after ChEMBL document CHEMBL3988442, “University of Dundee, Small-Polar-MMV Screening Library” (2021).

In all, about 66,000 compounds went through this assay and about 960 (1.5%) showed an effect of 50% or more. The full list was thinned out, with strong results kept by preference.

This assay has as its system Trypanosoma brucei. Briefly: Trypanosoma brucei 72 hour study. It is filed as functional, organism-based. Also noted: scale not given: in the data most compounds retested in dose-response had high values.

On to `Cc1ccc(CN(CCCN(C)C)Cc2cnc(C)n2C)o1.O=C(O)CC(O)(CC(=O)O)C(=O)O`, for which the “Percent Effect” value (30.3 µM, […]) is listed as -2.378%.
For `CCn1c(C(=O)N2CCN(CC[S+](C)[O-])CC2)cc2ccccc21` (stereo not drawn), for the setting “10 µM”, the “Percent Effect” value is on record as -31.07%.
In the case of `CN(C)c1cccc(CNC(=O)Nc2cc(C#N)ccc2Cl)n1`, for the setting “30.3 µM, […]”, the “Percent Effect” value was -223.5%.
Same read-out and setting: the figure for `COCc1c(Cl)cccc1NC(=O)NCc1cccc(N(C)C)n1` is 55.78%; for `COc1cc(F)cc(NC(=O)NCc2cccc(N(C)C)n2)c1` it is -613%.
The same measure, in the same setting: next, `COc1ccc(C)c(NC(=O)NCc2cccc(N(C)C)n2)c1`: -277.4%; `COc1ccc(NC(=O)NCc2cccc(N(C)C)n2)c(Cl)c1`: 103.9%.
Regarding `CC(=O)c1ccc(NC(=O)NCc2cccc(N(C)C)n2)cc1C`, the “Percent Effect” value (30 µM, 30.03 µM) is recorded as -17.1%.
`N#Cc1cccc(C(=O)N2CCC3(CCC(=O)N(C4CC4)C3)CC2)c1`: for the setting “30 µM, 30.03 µM”, the “Percent Effect” value was -3.327%.
The same measure, in the same setting: the figure for `O=C(O)C(F)(F)F.c1ccc(CN2CCc3c(CNc4nccs4)n[nH]c3C2)nc1` is -34.93%.
On to `Cc1ccn(CCC(=O)N2CCCC2c2nnc(-c3scnc3C)o2)n1` (stereo not drawn), for which the “Percent Effect” value (30.3 µM, […]) is on record as -1.608%.
As to `Cc1cnc(-c2nc(C3CCCN(Cc4ccccc4C)C3)no2)cn1.Cl` (stereo not drawn), where the note is “30.3 µM, […]”, the “Percent Effect” value was -19.46%.
`Cn1ccc2c(-c3cc(N)nc(N4CCOCC4)n3)ccnc21`: the “Percent Effect” value (30 µM, 30.03 µM) is on record as 69.92%.
Same read-out and setting: next, `Cn1ccc2c(-c3cc(N4CCOCC4)ncn3)ccnc21`: -20.01%; `CCc1cc(-c2ccnc3c2ccn3C)nc(N2CCOCC2)n1`: -28.1%; `CCNc1nc(C(=O)N(C)Cc2nc(CC)no2)cs1`: -27.33%.
Take `CC(C)c1nc(C2CCCN2c2cnc3cc(F)c(F)cc3n2)no1` (stereo not drawn): the “Percent Effect” value (30.3 µM, […]) was 85.34%.
Same read-out and setting: next, `CC(C)c1nc(C2CCCN2c2cnc3ccccc3n2)no1` (stereo not drawn): -0.9034%; `CC(C)c1nc(C2CCCN2c2ccnc(C3CCCC3)n2)no1` (stereo not drawn): -51.91%; `Cc1noc(C)c1CN1CCc2ncnc(-c3ccoc3)c2CC1.O=C(O)C(F)(F)F`: -51.79%.
Consider `c1ccc(Oc2ccc(OC34CCCN(CC3)C4)cc2)cc1` (stereo not drawn), for which the “Percent Effect” value (30.3 µM, […]) came to 99.82%.
For the molecule `Cc1cnccc1CNCc1ccc(OC23CCCN(CC2)C3)cc1` (stereo not drawn), for the setting “30 µM, 30.03 µM”, the “Percent Effect” value was 6.423%.
Still for that read-out and setting: next, `Cc1nc(CNCc2cccc(OC34CCCN(CC3)C4)c2)n[nH]1` (stereo not drawn): 3.883%.
`O=c1[nH]nc(CNCc2ccc(OC34CCCN(CC3)C4)cc2)[nH]1` (stereo not drawn): for the setting “30 µM, 30.03 µM”, the “Percent Effect” value is -0.5692%.
On to `c1ccc(Oc2cccc(OC34CCCN(CC3)C4)c2)cc1` (stereo not drawn), for which the “Percent Effect” value (30.3 µM, […]) is reported as 99.26%.
Consider `COc1cc(C#N)ccc1OC12CCCN(CC1)C2` (stereo not drawn), for which the “Percent Effect” value (30 µM, 30.03 µM) is recorded as -13.64%.
On to `Cl.O=C(Nc1cccc(CNCc2cccs2)c1)C1CC1`, for which the “Percent Effect” value (10 µM) is reported as -25.65%.
For the molecule `O=C(CC1CCC2(CC1)CCN(Cc1ccncc1)CC2)N1CCCC1.O=C(O)C(F)(F)F`, where the note is “30.3 µM, […]”, the “Percent Effect” value is -30.07%.
The same measure, in the same setting: next, `CCCn1c(N2CCCC2)nc2c(C)nn(C)c2c1=O`: -10.23%.
With `CCCn1c(N2CCCCC2)nc2c(C)nn(C)c2c1=O`, for the setting “30.3 µM, […]”, the “Percent Effect” value was -27.42%.
On to `CCCn1c(N2CCCC(C)C2)nc2c(C)nn(C)c2c1=O` (stereo not drawn), for which the “Percent Effect” value (30.3 µM, […]) is recorded as 99.54%.
The same measure, in the same setting: next, `CC(C)CS(=O)(=O)N1C[C@H]2C[C@H](C(=O)N3CCOCC3)[C@@H](C1)O2`: -39.74%.
Consider `COc1ncccc1CNc1snc(Cl)c1C#N`, for which the “Percent Effect” value (30 µM, 30.03 µM) is -23.85%.
On the same count and under the same terms, the figure for `CCN(CC)CCNC(=O)c1cc(C(C)C)nc(N2CCCC2)n1` is -3.491%.
In the case of `CC(C)c1cc(C(=O)NCCCN(C)C)nc(N2CCCC2)n1`, where the note is “30.3 µM, […]”, the “Percent Effect” value worked out at 85.35%.
As for `COCCCNC(=O)c1cc(C(C)C)nc(N2CCCC2)n1`, the “Percent Effect” value (30.3 µM, […]) was -9.807%.
Same read-out and setting: next, `Cc1nc(C(=O)N2CC[C@@]3(C[C@@H](NS(C)(=O)=O)CCO3)C2)cs1`: -224.6%; `Cc1ccn(-c2ccc(NCc3ccccc3F)nn2)n1`: -5.586%.
The same measure, in the same setting: the figure for `Cc1ccn(-c2ccc(NCc3ccnc(N4CCCCC4)c3)nn2)n1` is 100.1%; for `Cc1ccn(-c2ccc(NCc3cccnc3N3CCCCC3)nn2)n1` it is 1.055%; for `CC1c2ncc(CNC(=O)C3CC3)n2CCN1Cc1ccsc1.O=C(O)C(F)(F)F` (stereo not drawn) it is -8.055%.
The same measure, in the same setting: the figure for `N#Cc1cccc(S(=O)(=O)NC(=O)COCC(F)(F)F)c1` is -64.9%.
In the case of `O=C(CCOCC(F)(F)F)NS(=O)(=O)c1cccnc1`, under “30.3 µM, […]”, the “Percent Effect” value is on record as -16.93%.
Still for that read-out and setting: the figure for `N#Cc1cccc(S(=O)(=O)NC(=O)CCOCC(F)(F)F)c1` is 72.29%; for `CN(C)c1ncc(-c2cc(C(=O)NCCC#N)n(CC3CC3)c2)cn1.O=C(O)C(F)(F)F` it is -1.079%.
The same measure, in the same setting: the figure for `Cn1cc(C(=O)N2CCCC(Cc3cccc4ncccc34)C2)cn1` (stereo not drawn) is -45.5%.
`CCN(CC)C(=O)NCCc1ccn(-c2ccccc2)n1`: the “Percent Effect” value (10 µM) came out at 99.69%.
Regarding `CC(C)CCC(=O)NCCc1ccn(-c2ccccc2)n1`, the “Percent Effect” value (10 µM) is listed as 100.3%.
